Source: PubChem
Sampled rows, rich in hits. Any-hit rate of the full collection: about 2%.
CF NFkB inh – inhibitors of PAF-induced NF-kB signaling, primary screen, cell-based, GFP fluorescence, uHTS; actives 0.86% (n = 360,000); inhibition, % at 5 µM; KKLEB NF-kB-GFP reporter, GFP fluorescence overnight;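 active = at least 50% inhibition at 5 µM, scaled per plate between neutral and stimulator controls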;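 note: PAF is a Pseudomonas aeruginosa culture filtrate used as stimulus; plate controls were PAF-stimulated DMSO wells for no effect and unstimulated DMSO wells for full effect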
LGR2 inh – inhibitors of bursicon-induced LGR2 CRE-luciferase signal, primary screen, cell-based, HEK293, CRE-luciferase reporter, bursicon stimulation; Drosophila bursicon receptor LGR2 (rickets); bursicon-stimulated, 4 h; inhibition, % at 9.99 µM; actives 0.35% (n = 380,000);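 active = drop in luminescence signal, shown as inhibition above about 50% in the replicate tests, limit read from the data, passing the limit was not always enough; inconclusive = probably only some replicates passing the limit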;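 note: agonist challenge used bursicon conditioned medium at about half maximal strength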
PAX8 reporter – inhibitors of PAX8-driven TPO luciferase reporter, primary screen, RMG-I cells, single concentration; inhibition, % at 12.6 µM; SteadyGlo, 24 h; actives 1.2% (n = 360,000); AID 652154, 2013;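 active = mean replicate inhibition at least 60% with every replicate also reaching 60%; inconclusive = only one of the two criteria is met; inactive = mean below 60% and not all replicates reaching 60%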;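 note: luciferase light reporting Pax8 driven TPO promoter activity; plate controls were median of neutral control wells for no effect and mitoxantrone controls for full effect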
EWS-Fli inh – EWS/Fli-driven NR0B1 reporter inhibitors, primary screen, A673 cells, NR0B1 luciferase, luminescence, MLPCN library; viability-normalised; inhibition, % at 12.6 µM; actives 0.67% (n = 350,000);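 active = mean inhibition of at least 50% after viability correction, with every replicate also passing that limit; inconclusive = mean reaches 50% but only one of two replicates passes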;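 note: firefly luciferase signal divided by Alamar Blue viability fluorescence both relative to DMSO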
KKLEB tox – cytotoxicity in KKLEB CF airway cells, primary screen, cytotoxicity control for CF NF-kB inhibitor project, cell-based, uHTS, fluorescence assay plates; KKLEB CF airway cells viability, ATPlite luminescence, overnight; active compounds read low; cells stimulated with P. aeruginosa culture filtrate; activity change (cytotoxicity), % at 5 µM; actives 0.36% (n = 360,000); AID 602141, 2011;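 active = corrected activity change at or below -50% at 5 µM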
Shn3 3UTR inh – reduction of Shn3 3'UTR firefly luciferase signal, primary screen, Schnurri-3 inhibitor project, cell-based, Clone20 osteoblasts, set 2 | Clone20 osteoblast Shn3 3'UTR firefly luciferase, 24 h | inhibition, % at 12.5 µM | actives 0.52% (n = 360,000) | AID 588674, 2011;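 active = mean inhibition of at least 75% with every replicate also reaching 75%; inconclusive = mean inhibition at least 75% but some replicate below; inactive = mean inhibition below 75%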;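 note: 0% = median of neutral control wells and 100% = pilot-screen positive control compound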
* hit, by the source's call; ? = inconclusive; . = no result given.

SMILES	CF NFkB inh	LGR2 inh	PAX8 reporter	EWS-Fli inh	KKLEB tox	Shn3 3UTR inh
C[C@@H]1CCCCO[C@@H](CN(C)Cc2ccc(Cl)c(Cl)c2)[C@H](C)CN([C@H](C)CO)C(=O)c2cc(NS(=O)(=O)c3ccccc3)ccc2O1	.	26	93*	4	.	.
C[C@@H]1CN([C@H](C)CO)C(=O)Cc2cc(NC(=O)C3CCCCC3)ccc2O[C@H]1CN(C)Cc1ccc2c(c1)OCO2	.	-28	.	3	.	.
CCC(C)[C@H]1CNC(=S)N1CCc1cc(C(F)(F)F)cc(C(F)(F)F)c1 (stereo partly specified)	20	17	6	20	0	97*
O=C(NC(CSCc1ccccc1)C(=O)N/N=C/c1ccc(O)cc1O)c1ccc([N+](=O)[O-])cc1 (stereo unspecified)	10	.	.	.	13	91*
Cc1cc(C(=O)Nc2cccc3c2O[C@H](CN(C)S(=O)(=O)c2cn(C)cn2)[C@@H](C)CN([C@H](C)CO)C3=O)n(C)n1	.	-4	.	-7	.	.
Cc1ccc(S(=O)(=O)N(C)C[C@@H]2Oc3ccc(NC(=O)Nc4ccc(C(F)(F)F)cc4)cc3CC(=O)N([C@@H](C)CO)C[C@@H]2C)cc1	.	-22	81*	51*	.	.
CCc1nnc(NC(=O)CCS(=O)(=O)Cc2ccccc2)s1	-4	4	8	-10	-20	-1
Cc1cc(O)c(-c2cc(O)c(C)cc2O)cc1O	-3	19	?	70*	-6	-16
COc1cccc(C2c3cc4c(cc3OC(N3CCOCC3)C2C)OCO4)c1O (stereo unspecified)	1	-9	20	28	-5	-21
CC(/C=N/NC(=O)c1cc(-c2ccc(Cl)cc2)nc2ccccc12)=C\c1ccco1	-14	7	87*	.	-9	2
COc1ccc(NC(=O)Nc2ccc3c(c2)C(=O)N([C@H](C)CO)C[C@H](C)[C@@H](CN(C)C(=O)NC2CCCCC2)OCCCC[C@H](C)O3)cc1	.	15	7	2	.	.
C[C@H]1CN([C@@H](C)CO)C(=O)Cc2cc(NS(=O)(=O)c3ccc(F)cc3)ccc2O[C@@H]1CN(C)Cc1ccc(-c2ccccc2)cc1	.	-8	17	2	.	.
N/C(=N\OC(=O)c1cccc(Br)c1)c1ccccn1	-7	77*	7	.	-13	-24
CN(Cc1cc(Cl)cc(Cl)c1)CC(C(=O)c1ccccc1)c1ccccc1 (stereo unspecified)	8	?	79*	6	-2	53
Cc1ccc(S(=O)(=O)Nc2ccc3c(c2)C(=O)N([C@H](C)CO)C[C@@H](C)[C@@H](CN(C)Cc2ccc(C(F)(F)F)cc2)OCCCC[C@@H](C)O3)cc1	.	24	87*	32	.	.
O=C(O)/C=C/C(=O)Nc1ccc(Oc2ccccc2)cc1	4	-4	-37	5	2	2
CCC(CO)Oc1cc(NCc2ccncc2)c2ncn(C(C)C)c2c1 (stereo unspecified)	-4	-2	-6	-17	9	-24
CCN(c1cccc(C)c1)S(=O)(=O)c1ccc(-c2cc(C)no2)s1	37	9	28	55*	-6	18
N/C(=N\OC(=O)c1ccc(Cl)cc1)c1[nH]ncc1Br	-1	61*	-86	27	1	-24
COc1ccc(NC(=O)N[C@H]2CC[C@H](CCn3cc(-c4ccccc4)nn3)O[C@@H]2CO)cc1	.	7	7	-9	.	.
O=C(/C=C/c1ccc([N+](=O)[O-])cc1)Nc1ncc([N+](=O)[O-])s1	38	94*	6	25	-52*	35
COc1cccc(C(=O)Nc2ccc3c(c2)C(=O)N(C)C[C@@H](OC)[C@@H](C)CN(CCc2ccccc2)[C@@H](C)CO3)c1	.	5	6	2	.	.
Cc1c(CCCl)c(Cl)n2c(nc3ccccc32)c1C#N	78*	24	87*	46	-85*	99*
Cc1nnc(N2CCCC(C(=O)NCc3ccc(OC(C)C)cc3)C2)c2nn(-c3ccccc3)c(C)c12 (stereo unspecified)	2	4	73*	.	3	20
CCn1c(O)c(N=NC(=O)CNC(=O)Cc2ccccc2)c2ccccc21	-2	1	22	6	10	-28
SMILES	CF NFkB inh	LGR2 inh	PAX8 reporter	EWS-Fli inh	KKLEB tox	Shn3 3UTR inh
COc1ccc2c3c([nH]c2c1)[C@H](CO)N(C(=O)Nc1ccc(F)cc1)CC31CN(CC2CCOCC2)C1	.	-13	.	3	.	.
O=C1/C(=C/c2ccncc2)CCC/C1=C\c1ccncc1	86*	95*	71*	71*	-36	72
N#Cc1cc2cc3c(cc2nc1SCC(=O)N1CCOCC1)OCCO3	2	22	-199	57*	-3	13
Cc1ccc(-c2cc(C(F)F)n3ncc(C(=O)Nc4c(C)nn(Cc5c(Cl)cccc5Cl)c4C)c3n2)cc1	77*	.	21	.	-65*	59
C[C@H](CO)N1C[C@H](C)[C@@H](CN(C)Cc2ccc(C(=O)O)cc2)Oc2ccc(NC(=O)Nc3ccc(C(F)(F)F)cc3)cc2CC1=O	.	4	22	-3	.	.
C[C@H]1CN([C@@H](C)CO)C(=O)c2ccccc2-c2ccccc2CO[C@H]1CN(C)C(=O)[C@H]1CCCN1C	.	17	13	-5	.	.
COc1cccc(-c2cc(=O)c3cc(NC(=O)c4ccccc4)ccc3[nH]2)c1	21	-13	52	37	-13	11
N#C[C@H]1[C@H](c2ccc(C#Cc3ccc(F)cc3)cc2)[C@H](CO)N1C(=O)Nc1ccc(F)cc1	.	9	49	9	.	.
CC(/C=N/NC(=O)c1cc(-c2ccccc2)nc2ccccc12)=C\c1ccco1	23	2	41	.	-15	18
CC(C)c1ccc(/C=C(\c2nc3ccccc3[nH]2)S(=O)(=O)c2ccccc2)cc1	93*	59*	87*	.	-68*	92*
Cc1oc2c(c1C(=O)c1ccccc1)C(=O)C(=O)c1ccccc1-2	88*	.	.	.	-23	33
Cc1cc2c(c(C)c1CCO[C@@H]1O[C@H](CO)[C@@H](O)[C@H](O)[C@H]1O)C(=O)[C@@H](C)[C@@H]2O	-4	2	86*	-15	-3	-26
COc1ccc(S(=O)(=O)N(C)C[C@@H]2OCCCC[C@H](C)Oc3ccc(N(C)C)cc3C(=O)N([C@@H](C)CO)C[C@H]2C)cc1	.	-18	1	-2	.	.
